This is a sample that favours compounds with a hit; in the whole collection about 3.4% have one here.
GPR151 ag: human GPR151 activation; activation, % at 11.2 µM; 650,000 compounds, 1% hits; PathHunter beta-arrestin GPR151 cells, luminescence; AID 1508602; Q8TDV0; in the data active = activation above about 4.9%;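 note: 0% = median of compound wells and 100% = cells with positive control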
Target sequence (Q8TDV0 whole entry, looked up): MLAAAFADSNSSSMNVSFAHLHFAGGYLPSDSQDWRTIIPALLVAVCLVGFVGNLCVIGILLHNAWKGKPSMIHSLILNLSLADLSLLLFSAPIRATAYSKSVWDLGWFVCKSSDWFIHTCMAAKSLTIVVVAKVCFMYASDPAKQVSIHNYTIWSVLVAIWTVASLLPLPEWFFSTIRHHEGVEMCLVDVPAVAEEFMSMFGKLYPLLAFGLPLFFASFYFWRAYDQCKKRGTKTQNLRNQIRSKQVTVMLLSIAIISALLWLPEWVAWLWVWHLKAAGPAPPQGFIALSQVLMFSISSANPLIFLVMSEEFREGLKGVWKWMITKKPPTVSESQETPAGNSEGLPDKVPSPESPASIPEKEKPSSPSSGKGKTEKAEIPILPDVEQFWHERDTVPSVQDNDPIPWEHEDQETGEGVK
MITF primary: blocks human microphthalmia-associated transcription factor. O75030. AlphaScreen MITF homodimerization, bead proximity signal. inhibition, % at 2.6 µM. 650,000 compounds, 0.91% hits; in the data active = inhibition above about 50%;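 note: 0% = vehicle wells with protein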
TEAD-YAP block: TEAD-YAP interaction inhibition; HEK-TIYL cells, TEAD-Gal4/YAP UAS-luciferase luminescence; inhibition, % at 9.12 µM; 640,000 compounds, 1.4% hits; in the data active = inhibition above about 32%;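 note: 0% = median of test compound wells and 100% = reference inhibitor wells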
FBW7 activator: activators of human E3 ligase FBW7; Q969H0; AlphaScreen FBW7–phospho-cyclin E peptide binding, activator screen; normalized activity (activation), % at 26.1 µM; 650,000 compounds, 0.13% hits; in the data active = normalized activity above about 1.9%;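 note: purified mutant Fbw7 with reduced substrate affinity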
MITF inh conf: human MITF inhibition, confirmation; shares compounds with MITF primary; AlphaScreen MITF homodimerization, biotin/His-MITF beads; inhibition, % at 2.6 µM; 4,700 compounds, 16% hits; AID 1259372;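 active = inhibition above a cutoff derived from the DMSO control wells, cut at about 28% in these data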;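 note: 0% = MITF dimer wells with DMSO only; inhibitors lower the bead chemiluminescence by keeping MITF from dimerizing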
AS interf ctr: counter-screen: compounds optically interfering with AlphaScreen; 4,700 compounds, 7.6% hits; inhibition, % at 2.6 µM; shares compounds with MITF primary; LysRS AlphaScreen counterscreen, signal interference, triplicate;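 active = inhibition above a cutoff derived from the DMSO control wells, cut at about 30% in these data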
Numbers without * were called inactive; · = not tested or not shown.

SMILES	GPR151 ag	MITF primary	TEAD-YAP block	FBW7 activator	MITF inh conf	AS interf ctr
O=C(Cn1cnc2ccccc2c1=O)N1CCN(c2ccc(-c3ccccn3)nn2)CC1	2.7	116.3*	6.4	-1.4	111.8*	100.6*
Cc1cc(N2CCCCC2)nc2ccc(NC(=O)Cn3nc(C(F)(F)F)cc3C)cc12	-0.1	-5.0	1.3	0.3	·	·
COc1ccccc1CNC(=O)C1CCC(Cn2c(=S)[nH]c3ccccc3c2=O)CC1 (stereo not drawn)	1.9	52.7*	-17.1	0.1	-2.8	3.8
CCCNc1nc(-c2ccc(N3CCOCC3)nc2)nc2c1ncn2-c1ccccc1	-1.6	16.4	6.6	0.2	·	·
c1cncc(CN2CCN(Cc3ccc4ccccc4c3)CC2)c1	0.2	80.5*	13.8	0.0	10.4	12.2
O=C(COC(=O)c1ccc2c(c1)C1C=CCC1C(c1ccc(Br)cc1)N2)c1ccc(-c2ccccc2)cc1 (stereo not drawn)	0.7	-6.5	-8.8	0.0	·	·
Cc1ccc(NS(=O)(=O)c2ccc(-n3cccn3)cc2)cc1C	3.3	1.6	2.0	-0.1	·	·
CSCC(=O)Nc1ccc(C)c(C)c1	-0.7	11.0	9.9	0.0	·	·
COc1ccccc1CCNc1nc(CN2CCC(OC)CC2)nc2ccccc12	-1.4	-3.6	-12.7	-0.1	·	·
CCOC(=O)c1[nH]c(C)c(CNc2ccccc2)c1C	-0.9	60.0*	2.2	-0.1	27.3	12.1
CC[C@H](C)[C@@H]1NC(=O)[C@H]2CN(C(=O)c3ccc(-c4ccccc4)cc3)CCN2C1=O	0.7	-9.7	1.8	-0.2	·	·
OC(CN1C2=NCCCN2c2ccccc21)c1ccc2c(c1)OCO2 (stereo not drawn)	0.2	4.5	3.3	-0.2	·	·
CN(C)CCN(C)Cc1ccccc1[N+](=O)[O-]	-1.0	76.1*	-2.1	-0.1	10.3	17.1
Cc1cc(C)cc(-n2c(SCC(=O)Nc3nccs3)nnc2-c2cccnc2)c1	0.7	57.5*	-13.3	-0.1	2.3	14.7
COc1ccc(Nc2nccc(NCc3cccc(C(F)(F)F)c3)n2)cn1	0.5	-13.4	9.4	0.0	·	·
Cc1cc(N/N=C/c2cccc([N+](=O)[O-])c2)nc(-c2ccccc2O)n1	-0.5	12.5	1.9	0.2	·	·
COc1ccc(N(CC(=O)NCc2ccccc2)S(=O)(=O)c2ccccc2)c(OC)c1	1.0	-3.2	-2.7	-0.3	·	·
CC(=O)Nc1ncc2c(n1)CC(C)(C)CC2=O	0.8	9.4	-1.1	0.1	·	·
CCOC(=O)N1CCN(S(=O)(=O)c2ccc(C(=O)Nc3ccc(-c4nc5ccc(C)cc5s4)cc3)cc2)CC1	-0.1	53.3*	-3.7	0.2	-21.5	-1.7
c1cncc(CN2CCN(Cc3ccncc3)CC2)c1	1.0	77.3*	4.5	-0.1	7.2	0.2
O=C(NC1CCC1)c1cc(COc2cccc3cnccc23)on1	-0.5	6.0	26.7	0.0	·	·
COc1ccc(/C=C\C(=O)Nc2c3c(nn2C(C)(C)C)CSC3)cc1OC	1.1	-3.7	-6.2	-0.1	·	·
COc1ccc(OC)c(CN2CCN(Cc3ccco3)CC2)c1	0.9	78.7*	-3.9	-0.1	10.3	13.2
COc1ccccc1N1CCN(C(=O)c2csc(NC(=O)c3ccccc3)n2)CC1	-0.7	15.1	-0.4	0.0	·	·
CN(C)CCN(C)Cc1ccccc1F	0.6	52.6*	-1.6	-0.2	-2.2	-2.4
SMILES	GPR151 ag	MITF primary	TEAD-YAP block	FBW7 activator	MITF inh conf	AS interf ctr
CCc1ccc(CN2CCN(Cc3ccco3)CC2)cc1	0.5	71.0*	-5.4	-0.3	11.7	20.6
Cc1ccc(NC(=O)C2(N(C)C(=O)Cc3nc(N)n[nH]3)CCCCC2)cc1	-1.8	47.5	5.7	-0.2	·	·
O=C1N[C@@H](Cc2ccc(O)cc2)C(=O)N2C[C@@H](NCc3ccsc3)C[C@@H]12	0.7	-2.6	-11.8	-0.1	·	·
O=C(c1ccccc1)N1CCN(CC(O)COCc2ccccc2)CC1 (stereo not drawn)	0.1	55.6*	-5.3	-0.2	10.6	10.0
CCCCCC1C/C(=N/O)C=C(C)C1C(=O)OC (stereo not drawn)	0.1	-2.8	2.0	-0.1	·	·
NC(=O)C1CCN(c2ccc3cccc(OCc4ccccc4)c3n2)CC1	0.9	4.3	3.2	0.1	·	·
CCOC(=O)c1c(NC(=O)C(F)(F)F)sc(C(=O)Nc2ccccc2)c1C	-4.4	55.0*	28.7	-0.2	-0.2	1.0
CC(NCCN(C)C)C(=O)Nc1ccc2c(c1)OCO2 (stereo not drawn)	0.2	73.3*	3.3	-0.3	2.6	2.4
Cc1cc(=O)[nH]c(N/N=C/c2cc(Br)cc(Br)c2O)n1	-0.4	5.5	3.5	-0.2	·	·
CC1CCN(C2CCN(Cc3ccc4c(c3)OCO4)CC2)CC1	-0.2	54.5*	0.6	-0.1	-9.3	-1.7
COc1cc(CN2CCN(Cc3ccccc3C(F)(F)F)CC2)cc(OC)c1OC	0.6	72.8*	3.1	-0.2	6.1	13.1
O=C(O)Cc1ccc(N=Cc2cccc([N+](=O)[O-])c2O)cc1	-0.4	94.2*	1.8	0.2	-6.9	-5.6
O=C1CC(N2CCOCC2)C(=O)N1c1cc(C(F)(F)F)ccc1Cl (stereo not drawn)	-0.5	87.5*	0.8	-0.5	-0.6	2.3
Cc1ccc(OCCN2CC(C)OC(C)C2)c([N+](=O)[O-])c1 (stereo not drawn)	-1.8	75.6*	-0.6	0.0	15.9	-5.4
Cc1sc(N)nc1-c1ccc2c(c1)CC(C)N2S(C)(=O)=O (stereo not drawn)	-1.8	4.3	7.0	0.2	·	·
Cc1ccc(-c2csc(NC(=O)c3cc(Cl)cc(Cl)c3)n2)c(C)c1	-1.6	75.5*	7.9	-0.1	1.6	10.0
COc1ccc(NC(=O)CCN2C(=O)c3ccccc3S2(=O)=O)cc1	-1.2	4.4	-7.0	-0.2	·	·
CC(=O)Nc1ccc(C(=O)N2CCN(c3cccc(C)c3C)CC2)cc1	1.2	-5.1	-10.9	-0.1	·	·
CC#CC(=O)N1CCC(Cc2ccc(OC)cc2)(C(=O)OCC)CC1	1.9	95.2*	-31.1	0.4	1.6	-5.7
COc1ccc(-c2c(F)ccc3cnc(Nc4ccc(-n5cnc(N6CCOCC6)n5)cc4)nc23)cc1F	-0.1	56.0*	-9.8	0.5	21.2	25.7
Cn1c(-c2cccc([N+](=O)[O-])c2)cnc1NCc1cccc(O)c1	0.3	39.0	-10.4	-0.1	·	·
Cc1ccc(/C=N/NC(=O)CCN2CCN(C)CC2)cc1	-0.1	54.1*	1.0	-0.3	6.7	-0.1
COc1cccc(C(=O)N2CCN(C3CCN(Cc4ccccc4)CC3)CC2)c1	-0.2	54.4*	-7.1	-0.2	-7.8	-9.6
COc1cccc(-c2ncc3ccccn23)c1	-1.2	68.2*	-57.6	-0.8	14.5	32.4*
CCc1ccccc1NC(=O)Cn1c(-c2nonc2N)nc2ccccc21	0.7	-0.9	7.3	-0.1	·	·
CCOC(=O)C1=C(C)N=c2s/c(=C\c3cc(C)n(-c4ccc(C)cc4)c3C)c(=O)n2C1c1ccc(C)cc1 (stereo not drawn)	-0.2	-9.3	-0.8	0.0	·	·
COc1ccc(OC)c(CN2CCN(C(=O)c3cc(OC)c(OC)c(OC)c3)CC2)c1	0.5	35.5	16.5	-0.2	·	·
COc1ccccc1-n1c(=O)c2c3c(sc2n2c(C)nnc12)CCC3	-0.7	-2.1	2.7	-0.1	·	·

High-throughput results (PubChem BioAssay)
